Source: PubChem BioAssay (NCATS)
Inconclusive results are not listed. A number with no mark means an inactive call. Activity calls are given as the source filed them. The call rests on the fitted dose curve; in most records, active means well fitted cell-killing curve with a large enough effect; inconclusive means small, poorly fitted or top-dose-only effect, or effect the other way; inactive means flat fitted curve, though single readings scatter.

Experiments:
Experiment in all cases: Primary qHTS to identify gynecologic anti-cancer compounds using libraries of approved drugs and bioactive compounds (AID 1345084); further: nearly all actives have a fitted effect of over 55% in size
Details in all cases: Gynecologic cancer cell panel viability, ATPlite luminescence, 48 h; series mostly up to 57.5 µM
[1] = tested on: SKOV3
Summary of the method: (§1)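 Five-point cytotoxicity, 48 h drug exposure at 37 C, 5% CO2, on cells seeded 16 h beforehand. ATP content read by ATPlite luminescence.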

[2] = tested on: Tov-21-G
Summary of the method: as §1

[3] = tested on: Tov112D
Summary of the method: as §1
On the % scale 0 is the no-effect control and ±100 the full control effect; potency means the concentration at half of the fitted maximal effect.

Compound	Potency [1]	Potency [2]	Potency [3]	activity change, negative = cytotoxicity [1]	activity change, negative = cytotoxicity [2]	activity change, negative = cytotoxicity [3]
COc1ccc(C#Cc2ccc(C(=O)N3CCC[C@@H](O)C3)c(F)c2)cc1	8.91 µM (active)	7.08 µM (active)	8.91 µM (active)	–	–	–
C[C@@H]1O[C@@H](O[C@H]2[C@H](OC(=O)[C@]34CCC(C)(C)C[C@H]3C3=CCC5[C@@]6(C)C[C@H](O)[C@H](O[C@@H]7O[C@H](C(=O)O)[C@@H](O)[C@H](O)[C@H]7O)[C@@](C)(CO)C6[C@H](O)C[C@@]5(C)[C@]3(C)C[C@H]4O)O[C@@H](CO)[C@@H]2O)[C@H](O)[C@H](O)[C@H]1O[C@@H]1OC[C@@H](O)[C@H](O[C@H]2OC[C@](O)(CO)[C@H]2O)[C@H]1O (stereo not given in full)	–	–	–	-5.43% [at 6.55 µM]	-13.8% [at 6.55 µM]	-1.13% [at 6.55 µM]
CNc1cccc(CCOc2ccc3c(c2)CN(CC(F)(F)F)C(=O)[C@H](CC(=O)O)C3)n1	1.78 µM (active)	0.501 µM (active)	inactive	–	–	–
NC(=O)c1cccc2[nH]c(-c3ccc(C4CCCN4)cc3F)nc12 (stereo not given)	14.1 µM (active)	12.6 µM (active)	15.8 µM (active)	–	–	–
C[C@@H]1O[C@@H](O[C@H]2CC[C@@]3(C)C(CC[C@]4(C)C3CC=C3[C@@H]5CC(C)(C)CC[C@]5(C(=O)O[C@@H]5O[C@H](CO)[C@@H](O)[C@H](O)[C@H]5O)CC[C@]34C)[C@]2(C)CO)[C@H](O)[C@H](O[C@@H]2O[C@H](CO)[C@@H](O)[C@H](O)[C@H]2O)[C@H]1O (stereo not given in full)	–	–	–	8.14% [at 11.6 µM]	-24% [at 11.6 µM]	1.58% [at 11.6 µM]
